# Measured values from paper PMC4336329 (PLoS ONE, 2015).
# Screen size: about 310,000 compounds; about 14,000 (4.5%) showed an effect of 50% or more. Effects have a minus sign here. This excerpt belongs to a sample that is enriched for strong results.
# Molecular target: human ether-à-go-go-related gene (hERG) potassium channel (human, UniProt Q12809)
# Experiment: primary screen, population patch clamp on CHO cells stably expressing hERG; higher = less effect of the substance
# 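Also: peak tail current of the secondary pulse compared with the same well before compound.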
# Sequence of human ether-à-go-go-related gene (hERG) potassium channel (Q12809 whole entry, looked up): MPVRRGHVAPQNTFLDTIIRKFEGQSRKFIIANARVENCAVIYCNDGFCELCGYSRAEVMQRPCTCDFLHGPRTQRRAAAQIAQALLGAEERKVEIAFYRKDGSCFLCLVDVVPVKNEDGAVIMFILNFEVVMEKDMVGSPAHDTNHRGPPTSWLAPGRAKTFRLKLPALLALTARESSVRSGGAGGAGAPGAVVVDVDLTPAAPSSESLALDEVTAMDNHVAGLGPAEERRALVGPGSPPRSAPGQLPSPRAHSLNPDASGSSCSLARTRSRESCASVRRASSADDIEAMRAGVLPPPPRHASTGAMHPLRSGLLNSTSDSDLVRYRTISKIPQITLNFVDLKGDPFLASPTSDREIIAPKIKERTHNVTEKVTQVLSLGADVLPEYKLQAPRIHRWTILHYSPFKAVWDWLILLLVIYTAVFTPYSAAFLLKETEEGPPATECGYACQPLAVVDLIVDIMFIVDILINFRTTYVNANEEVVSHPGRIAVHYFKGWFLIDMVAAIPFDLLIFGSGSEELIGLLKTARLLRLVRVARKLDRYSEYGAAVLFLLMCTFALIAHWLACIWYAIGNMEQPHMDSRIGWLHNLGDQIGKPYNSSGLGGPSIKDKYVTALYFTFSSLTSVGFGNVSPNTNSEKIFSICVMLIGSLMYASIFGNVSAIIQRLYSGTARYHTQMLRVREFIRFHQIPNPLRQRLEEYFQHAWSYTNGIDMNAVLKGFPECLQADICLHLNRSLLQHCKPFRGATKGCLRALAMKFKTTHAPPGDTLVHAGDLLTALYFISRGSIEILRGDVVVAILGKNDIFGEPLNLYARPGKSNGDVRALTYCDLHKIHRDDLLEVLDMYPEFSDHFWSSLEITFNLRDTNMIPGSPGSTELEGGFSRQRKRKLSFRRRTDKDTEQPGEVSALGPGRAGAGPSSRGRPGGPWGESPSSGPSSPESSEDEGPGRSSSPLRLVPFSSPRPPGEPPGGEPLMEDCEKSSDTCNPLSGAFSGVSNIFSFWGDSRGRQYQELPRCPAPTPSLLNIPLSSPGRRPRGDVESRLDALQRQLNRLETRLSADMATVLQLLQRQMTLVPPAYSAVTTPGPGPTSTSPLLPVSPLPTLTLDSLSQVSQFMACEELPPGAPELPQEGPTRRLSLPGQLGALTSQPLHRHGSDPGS
row,SMILES,"hERG current change (%, negative = inhibition) at 10uM"
1,O=C(NC1CC1)c1sccc1-n1cccc1,8.56%
2,COc1ccc(OC)c(S(=O)(=O)N/N=C(/C)c2c[nH]c3ccccc23)c1,14.1%
3,CCOC(=O)C1CCCN(C(=O)c2cccc(N3C(=O)c4ccccc4C3=O)c2)C1 (stereo not shown),-18.4%
4,CCCN=C1CC(C)(C)CC(=O)/C1=C(/O)CCCN1C(=O)c2ccccc2C1=O,-11.4%
5,O=C1CC2(CCN(C(=O)c3cccc([N+](=O)[O-])c3)CC2)Oc2ccccc21,-75.7%
6,CN(C)CCCNC(=O)/C(=C\c1ccc(-c2cccc([N+](=O)[O-])c2)o1)NC(=O)c1ccccc1,-81.2%
7,O=C(O)COc1ccccc1/C=N/NC(=O)CN1CCN(Cc2ccc(Cl)cc2)CC1,10.7%
8,CC(=O)Nc1ccc(S(=O)(=O)Oc2ccc(C(=S)N3CCCCC3)cc2)cc1,-16.6%
9,CCC[N+]1(CC#CCC(c2ccccc2)c2ccccc2)CCCCC1.[Br-],-66.7%
10,CCOc1ccc(NC(=O)c2ccc3c(=O)n4c(nc3c2)CCCCC4)cc1,19.5%
11,OCCC1CN(Cc2ccc3nonc3c2)CCN1Cc1ccsc1 (stereo not shown),-66.1%
12,O=C1COc2ccc(NC(=O)N3CCN(c4ccc(F)cc4)CC3)cc2N1,-79.8%
13,COC(=O)COc1ccc2c(=O)c(-c3ccccc3OC)coc2c1,10.2%
14,COc1cccc(N(CC(=O)NCC2CCCO2)C(=O)CNS(=O)(=O)c2ccccc2)c1 (stereo not shown),23.1%
15,Cc1nonc1OCCNCCNc1ccc([N+](=O)[O-])c2cccnc12,-52.2%
16,CCc1ccccc1NC(=O)C1CCN(C(=O)c2cccs2)CC1,-24.3%
17,O=Cc1cn(CCC(=O)O)nc1-c1cc2ccccc2o1,-5.41%
18,N#C/C(=C\c1c(N2CCN(c3ccccc3)CC2)nc2ccccn2c1=O)S(=O)(=O)c1ccccc1,2.28%
19,Cc1ccc(-n2c(SCC(=O)NCCC3=CCCCC3)nc3n[nH]c(C)c3c2=N)cc1Cl,-9.38%
20,Cc1ccc(SCc2cn3cccnc3n2)cc1,11.1%
21,Cc1c(C(C)NC(=O)c2cc(COc3cccc4cnccc34)on2)cnn1C (stereo not shown),-55.6%

row,SMILES,"hERG current change (%, negative = inhibition) at 10uM"
1,CC(C)Cc1ccc(C(C)C(=O)Nc2nccs2)cc1 (stereo not shown),-1.33%
2,C=CCn1cccc(C(=O)Nc2ccc(SC)cc2)c1=O,-15%
3,COC(=O)c1ccc(/C=N\N2CCN(Cc3ccc(C)cc3)CC2)cc1,9.51%
4,NS(=O)(=O)c1ccc(NC(=O)COC(=O)CSc2n[nH]c(-c3ccccc3)n2)cc1,12%
5,CN1CCC(OC(=O)c2ccc(Br)cc2)CC1.Cl,-41.9%
6,CCCN1C(=O)C(NS(=O)(=O)c2ccc(N)cc2)(C(F)(F)F)C(C(=O)OC)=C1C (stereo not shown),10.1%
7,NNC(=O)c1ccc(Cn2cccn2)o1,5.58%
8,Cl.OCCN1CCN(CC(O)COCc2ccc3c(c2)OCO3)CC1 (stereo not shown),-1.01%
9,CCOc1ccc(NC(=S)NC(=O)Cc2ccccc2)cc1,25.5%
10,CC1(C)NC(C)(C)c2nonc2/C1=N\O,-1.78%
11,COc1ccc(CCN(C)C2CCCN(S(=O)(=O)c3ccccc3)C2)cc1OC (stereo not shown),-77.2%
12,CCc1ccc(/C=C2/Sc3ccccc3N(CC(=O)NCCCN3CCOCC3)C2=O)cc1,-41.3%
13,CCOC(=O)C1(CCc2ccccc2)CCN(Cc2ccc(C(=O)OC)cc2)CC1,-91.8%
14,Cc1ccc(Cl)cc1N1CCN(C(=O)C2(S(=O)(=O)c3ccc(Cl)cc3)CC2)CC1,-6.38%
15,COc1ccc(/C=C2/CCc3ccccc3C2=O)cc1CN1CCOCC1,-59.6%
16,C=CCn1c(SC2CCOC2=O)nc2sc(CC)cc2c1=O (stereo not shown),-65.4%
17,O=C(CSc1nc2c(oc3ccccc32)c(=O)n1CC1CCCO1)NCc1ccccc1 (stereo not shown),-15.8%
18,CS(=O)(=O)N(Cc1ccccc1)c1ccc(C(=O)NCCSCc2ccco2)cc1,-18%
19,O=c1ccn(Cc2ccccc2Cl)cc1,8.8%
20,Cn1c(CNc2ccccn2)c(C#N)c2ccccc21,-6.94%
21,COc1ccc(CCNC(=O)[C@@H](NC(=O)c2ccccc2F)C(C)C)cc1OC,-9.87%

row,SMILES,"hERG current change (%, negative = inhibition) at 10uM"
1,COc1ccc(N2CCN(C3CC(=O)N(c4ccc5c(c4)OCCO5)C3=O)CC2)cc1 (stereo not shown),-2.06%
2,O=C(C1CCN(Cc2cccs2)CC1)N1CCN(Cc2ccc3c(c2)OCO3)CC1.O=C(O)C(=O)O,-14.5%
3,Cc1ccc(CNC(=O)C2CCCN(c3nc4ccccc4o3)C2)cc1 (stereo not shown),-1.06%
4,O=C(COC(=O)c1cc(S(=O)(=O)N2CCCCC2)ccc1N1CCOCC1)NCCc1ccc(F)cc1,-25.5%
5,O=C(Nc1nnc(-c2ccccc2Cl)s1)c1ccccc1F,10.9%
6,Cc1cccc(C(=O)Nc2c(C(=O)N3CCN(C)CC3)cnn2-c2ccccc2)c1,-15.9%
7,Cc1ccc(Cl)cc1N1CCN(CC(O)COCc2ccco2)CC1.O=C(O)C(=O)O (stereo not shown),-73.1%
8,CC1(C)N([O-])C(c2cccs2)=C[N+]1=O,-7.12%
9,COc1cccc(N2CC(C(=O)N3CCC4(CC3)CC(=O)c3ccccc3O4)CC2=O)c1 (stereo not shown),-53.5%
10,CCN(C(=O)COC(=O)c1ccc(C)c(S(=O)(=O)N2CCOCC2)c1)C1CCS(=O)(=O)C1 (stereo not shown),1.32%
11,O=C(NCCO)c1nc(NCCO)c2ccccc2n1,10.3%
12,COCCN(CC(=O)NC1CCCCC1)C(=O)CCCC(=O)Nc1ccccn1,10%
13,CCCNC(=O)C1(CC2CC(c3ccccc3)=NO2)CCN(C(=O)OC(C)(C)C)CC1 (stereo not shown),-48.6%
14,COc1ccc(CC(=O)NCC2CCCN(Cc3ccccc3Cl)C2)cc1 (stereo not shown),4.3%
15,CCOc1ccc(C(=O)CCC(=O)NC(CC(C)C)C(=O)OC)cc1 (stereo not shown),-2.17%
16,O=C(CCc1nnc2ccc(NCc3ccco3)nn12)Nc1ccc(F)cc1,-9.82%
17,CCNc1nc(NCC)nc(N/N=C/c2ccc(OC)cc2)n1,6.24%
18,O=C(c1ccccc1)N1N=C(C(F)(F)F)CC1(O)c1ccccc1 (stereo not shown),10.6%
19,COc1ccc(NC(=O)C23CC4CC(C2)CC(n2cnc(Br)n2)(C4)C3)cc1Cl,3.08%
20,CCOC(=O)N1CCN(C(=O)COC(=O)C2CCN(S(=O)(=O)c3c(Cl)cccc3Cl)CC2)CC1,-38.1%
21,Cc1ccccc1C(=O)Nc1ccnn1C1CCN(C2CCSCC2)CC1,-49.5%

row,SMILES,"hERG current change (%, negative = inhibition) at 10uM"
1,CC(=O)c1ccc(N2CCN(CC(=O)Nc3ccccc3C(=O)NC3CC3)CC2)c(F)c1,-27.9%
2,COC(=O)CCC(=O)OC1(C)C(=O)C2=CN(CC3CC3)C(c3ccc(OC)cc3)=CC2=C(Br)C1=O (stereo not shown),4.74%
3,O=C(CSc1nc(=O)n(CCCN2CCOCC2)c2c1CCCC2)Nc1cccc(Cl)c1,-62.2%
4,COc1ccc(CC2(CO)CCN(Cc3cnc(-c4ccccc4C)nc3)CC2)cc1,-20.6%
5,Cc1oc(-c2ccc(F)cc2F)nc1CN1C[C@@H]2C[C@@H](C1)c1cccc(=O)n1C2,-74.4%
6,O=C(NCCCN1CCOCC1)c1cc(-c2ccc(Br)cc2)on1,-58.6%
7,COc1ccc(Cl)cc1NC(=O)CCN1C(=O)C2C3C=CC(C4CC34)C2C1=O (stereo not shown),-24.4%
8,Cc1ccc2nc(-c3ccccc3)cc(C(=O)N(C)CC(=O)Nc3ccccc3Br)c2c1,-11%
9,CCO[C@@H]1OC(C(=O)N2CCCCCCC2)=C[C@H](c2ccc(C(F)(F)F)cc2)[C@H]1CCCO,-21.4%
10,NCCN=C1NS(=O)(=O)c2ccccc21,0.316%
11,Cc1ccc(Nc2nc(N)nc(CCl)n2)cc1,1.76%
12,CC(=O)NC1CCN(CC(=O)Nc2cccc([N+](=O)[O-])c2)CC1,18.7%
13,Cc1ccn2c(=O)c(NC(=O)c3ccc(Br)o3)c(C)nc2c1,8.18%
14,CCN1/C(=C/c2ccc3ccccc3[n+]2CC)C=Cc2ccccc21.[Cl-],-82.5%
15,Nn1c(SCC(=O)Nc2ccccc2F)nnc1-c1cccs1,-65.7%
16,Nc1c(Cl)ncnc1NCCc1ccc(O)cc1,9.93%
17,CN(C)S(=O)(=O)c1ccc(N2CCCC2)c(C(=O)Nc2ccccc2F)c1,-14.7%
18,CCC(C)(C)c1ccc(OCC(=O)Nc2ccncc2)cc1,-16%
19,O=C1CC(c2ccccc2)CC(O)=C1C=NCCN1CCOCC1 (stereo not shown),-0.797%
